RPL19A TOR yeast: alters RPL19A-GFP fluorescence in TOR pathway yeast screen. S. cerevisiae RPL19A-GFP strain, flow cytometry, 3 h; hits give low values. percent response vs DMSO, % at 10 µM. hit rate 0.3% among 330,000. AID 2025;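 active = percent response vs DMSO below 50%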;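 note: median channel GFP fluorescence of the barcoded RPL19A-GFP strain; lower means less RPL19A-GFP as with rapamycin TOR inhibition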
CIT2-GFP yeast: alters CIT2-GFP fluorescence in TOR pathway yeast screen. GFP response vs DMSO, % at 10 µM. hit rate 0.065% among 320,000. S. cerevisiae CIT2-GFP strain, flow cytometry, 3 h; 100 means same as DMSO wells. AID 2029;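 active = GFP response relative to DMSO above a set limit, near the screen mean plus 3 SD, cut at about 150% in these data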;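 note: ratio of well median GFP fluorescence to mean of DMSO wells on the plate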
AGP1 TOR yeast: modulators of TOR pathway AGP1-GFP in S. cerevisiae; S. cerevisiae AGP1-GFP multiplex flow cytometry, 3 h; GFP as percent of DMSO wells; hit rate 0.02% among 320,000; GFP response vs DMSO, % at 10 µM;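 active = GFP response relative to DMSO above a set limit, near screen average plus 3 SD, cut at about 150% in these data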;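 note: median GFP channel fluorescence of the gated AGP1 strain per well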
LAP4 TOR yeast: alters LAP4-GFP fluorescence in TOR pathway yeast screen | hit rate 0.34% among 320,000 | GFP response vs DMSO, % at 10 µM | AID 2023 | S. cerevisiae LAP4-GFP multiplex, flow cytometry GFP, 3 h; median GFP as percent of DMSO wells;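 active = GFP response vs DMSO above a set limit, about the screen mean plus 3 SD, cut at about 150% in these data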
MEP2 TOR yeast: alters MEP2-GFP fluorescence in TOR pathway yeast screen. hit rate 0.51% among 330,000. GFP response vs DMSO, % at 10 µM. S. cerevisiae MEP2-GFP strain, flow cytometry GFP, 3 h; 100% = DMSO control level;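 active = GFP response versus DMSO above a set limit, roughly screen mean plus 3 SD, cut at about 180% in these data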;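 note: median GFP fluorescence of the barcode-gated MEP2-GFP cells per well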
LAP4-GFP pick2: second confirmation of modulators of TOR reporter LAP4-GFP in yeast; GFP response vs DMSO, % at 10 µM; hit rate 20% among 590; S. cerevisiae LAP4-GFP strain, flow cytometry GFP, 3 h; shares compounds with LAP4 TOR yeast;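 active = GFP signal as percent of the solvent control above about 150%, meaning raised reporter expression, limit read from the data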
MEP2-GFP pick2: reconfirmed MEP2-GFP TOR pathway modulator in yeast; GFP response vs DMSO, % at 10 µM; shares compounds with LAP4 TOR yeast; S. cerevisiae MEP2-GFP strain, flow cytometry GFP, 3 h; hit rate 10% among 590;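 active = GFP signal above 150% of the solvent control wells, that is a rise of more than half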;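 note: median channel GFP fluorescence of all gated yeast cells per well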
RPL19A GFP CP2: second confirmation of modulators of TOR reporter RPL19A-GFP in yeast; shares compounds with LAP4 TOR yeast; GFP response vs DMSO, % at 10 µM; hit rate 3% among 590; AID 2623; S. cerevisiae RPL19A-GFP strain, flow cytometry GFP, 3 h; hits give low values; 100% means same as DMSO wells;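 active = under 65% GFP response relative to DMSO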;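 note: median GFP channel fluorescence per well over the all cells gate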
CIT2-GFP pick2: second confirmation of modulators of TOR reporter CIT2-GFP in yeast. shares compounds with LAP4 TOR yeast. S. cerevisiae CIT2-GFP strain, flow cytometry GFP, 3 h; DMSO control wells read 100%. GFP response vs DMSO, % at 10 µM. hit rate 8% among 590. AID 2624;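 active = GFP response vs DMSO above about 150%, limit read from the data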;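 note: median green fluorescence per well over all gated yeast cells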
AGP1 GFP CP2: reconfirmed modulator of AGP1-GFP TOR reporter in yeast; shares compounds with LAP4 TOR yeast; S. cerevisiae AGP1-GFP strain, flow cytometry GFP, 3 h; percent response vs DMSO, % at 10 µM; 590 tested, under 10 active; AID 2643;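 active = over 150 percent of DMSO response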;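 note: median GFP channel fluorescence over all cells without mother daughter split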
s288c autofluor: counter-screen for compound autofluorescence in yeast s288c cells; shares compounds with LAP4 TOR yeast; S. cerevisiae s288c, 520 nm autofluorescence, flow cytometry, 3 h; hits give high values; zero means same as solvent-only cells; fluorescence change (kMESF span) at 33 µM; 610 tested, under 10 active; AID 2757;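 active = fluorescence span over the dose series, or activity score, above about 33, limit read from the data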
Yeast autofl DR: counter-screen for autofluorescence of TOR hits in yeast s288c | shares compounds with LAP4 TOR yeast | S. cerevisiae s288c parental, compound autofluorescence, flow cytometry, 3 h | fluorescence change (span) at 33 µM | 110 tested, under 10 active;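 active = fluorescence change span, or the activity score built from it, above 25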
TORC1 bypass: stops wildtype yeast growth while TORC1 bypass cells still grow | S. cerevisiae BY4741 spot growth rating, 48-72 h; hits give low values | shares compounds with LAP4 TOR yeast | growth rating (0-3) at 30 µM | 120 tested, under 10 active | AID 504456;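 active = growth rating at most 1 for wild type yeast while the TORC1 bypass strain still grows fully, rated 3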
Each line names hits and unclear results; the compound was inactive in the other large screens (follow-up assays come after a bar, where shown); [ ] = remark or other dose. An excerpt weighted towards active compounds, which were near 0.93% of everything screened.

Nc1cc(Oc2cccc(Cl)c2)nc(NCc2ccccc2)n1	none (no result: RPL19A TOR yeast, CIT2-GFP yeast, AGP1 TOR yeast, LAP4 TOR yeast, MEP2 TOR yeast) | Yeast autofl DR inactive | TORC1 bypass inactive
CNc1nc(N)cc(Oc2cccc(Cl)c2)n1	none (no result: RPL19A TOR yeast, CIT2-GFP yeast, AGP1 TOR yeast, LAP4 TOR yeast, MEP2 TOR yeast) | TORC1 bypass inactive
O=C(Nc1nnc(-c2ccc(F)cc2)o1)c1cccc([N+](=O)[O-])c1	LAP4 TOR yeast 164 | s288c autofluor inactive
O=C(Oc1cccc2cccnc12)c1ccc(Br)o1	none | LAP4-GFP pick2 inactive | MEP2-GFP pick2 inactive | RPL19A GFP CP2 inactive | CIT2-GFP pick2 inactive | AGP1 GFP CP2 inactive | s288c autofluor inactive
CN1CCN(C(c2ccc(C(F)(F)F)cc2)c2ccc3cccnc3c2O)CC1 (centres undefined)	LAP4 TOR yeast 322 | s288c autofluor inactive | Yeast autofl DR inactive | TORC1 bypass inactive
Cc1ccccc1OCC(=O)NCCN1CCCC1	RPL19A TOR yeast 13.7[may fluoresce violet], CIT2-GFP yeast inconclusive, AGP1 TOR yeast inconclusive, LAP4 TOR yeast inconclusive, MEP2 TOR yeast inconclusive
O=[N+]([O-])c1c(Nc2ccccn2)cc(Cl)c2nonc12	CIT2-GFP yeast 456, LAP4 TOR yeast 674, MEP2 TOR yeast 951 | s288c autofluor 37
COc1ccc(C(=O)/C=C2/C(=O)Nc3ccccc32)cc1OC	none | s288c autofluor inactive
O=C(c1ccc([N+](=O)[O-])o1)N1CCN(c2nc3c(F)cc(F)cc3s2)CC1	LAP4 TOR yeast 167 | s288c autofluor inactive
Cc1noc(C)c1C(=O)Nc1ccc(N(C)C)cc1	CIT2-GFP yeast 162 | LAP4-GFP pick2 inactive | MEP2-GFP pick2 inactive | RPL19A GFP CP2 inactive | CIT2-GFP pick2 inactive | AGP1 GFP CP2 inactive
Cc1ccc(/C=C2\SC(=S)N(CC3CCCO3)C2=O)o1 (centres undefined)	LAP4 TOR yeast 171.4 | s288c autofluor inactive
O=C(NNC(=O)c1c(O)c2ccccc2[nH]c1=O)c1ccccc1Br	none
C=CCNC(=O)c1ccc(Cn2c(=S)[nH]c3cc4c(cc3c2=O)OCO4)cc1	none
Cc1ccc(N(CCC#N)C(=O)CN2C(=O)NC(Cc3ccccc3)C2=O)cc1 (centres undefined)	none
Cn1c(CNC(=O)c2ccco2)nnc1SCC(=O)c1ccc(F)cc1	none
Nc1nc(NCc2ccco2)nc(Nc2cccc(F)c2)c1[N+](=O)[O-]	none | Yeast autofl DR inactive | TORC1 bypass inactive
NS(=O)(=O)c1ccc(NC(=O)COc2ccc(S(=O)(=O)N3CCCC3)cc2)cc1	none
Nc1nc(NCCc2ccccc2)nc(NCc2ccccc2)c1[N+](=O)[O-]	none
CCOc1ccc(/C=N/NC(=O)c2[nH]ncc2Br)c(O)c1	none
COc1cc(/C=N/NC(=O)c2cc3c(ccc4ccccc43)o2)cc(OC)c1O	RPL19A TOR yeast 18.5[may fluoresce violet], CIT2-GFP yeast inconclusive, AGP1 TOR yeast inconclusive, MEP2 TOR yeast 244.6[may fluoresce violet]
Nc1nc(Nc2ccccc2F)nc(Nc2cccc(F)c2)c1[N+](=O)[O-]	none (no result: RPL19A TOR yeast, CIT2-GFP yeast, AGP1 TOR yeast, LAP4 TOR yeast, MEP2 TOR yeast) | Yeast autofl DR inactive | TORC1 bypass inactive
Cc1ccsc1/C=c1\sc2ncnn2c1=O	none
COC(=O)c1cccc(-c2cc(Nc3cc(C)[nH]n3)nc(NCc3ccccc3)n2)c1	none (no result: RPL19A TOR yeast, CIT2-GFP yeast, AGP1 TOR yeast, LAP4 TOR yeast, MEP2 TOR yeast) | TORC1 bypass inactive
CCC1CCCCN1C(=O)Nc1cc(Cl)ccc1OC (centres undefined)	none
CC(=O)c1cccc(OCc2cc(C(=O)NCCC3=CCCCC3)no2)c1	none
Cc1ccc2[nH]cc(/C=C/c3cc[n+](C)cc3)c2c1	LAP4 TOR yeast 150.8, MEP2 TOR yeast 216.6 | s288c autofluor inactive
CCn1nc(Cc2cccc3ccccc23)c(C#N)c1N	none
Cc1ccc(S(=O)(=O)N2CCC(=O)N(CCOCc3ccc(F)cc3)CC2)cc1	none
COc1ccccc1NC1=C(Cl)C(=O)N(c2ccccc2)C1=O	none | s288c autofluor inactive
Cc1ccccc1CNC(=O)CCNS(=O)(=O)c1ccc(OC(F)(F)F)cc1	none
O=c1c2ccccc2oc2cc(C#CC3(O)CCCCC3)ccc12	LAP4 TOR yeast 153 | LAP4-GFP pick2 inactive | MEP2-GFP pick2 inactive | RPL19A GFP CP2 inactive | CIT2-GFP pick2 inactive | AGP1 GFP CP2 inactive
O=C(/C=C/c1ccccc1Cl)c1ccccc(=O)c1O	none | LAP4-GFP pick2 162 | MEP2-GFP pick2 222 | RPL19A GFP CP2 inactive | CIT2-GFP pick2 inactive | AGP1 GFP CP2 inactive | s288c autofluor inactive
O=C1/C(=C/c2ccncc2)SC(=S)N1C1CCCCC1	none
Cc1cc(C(=O)NNc2c(Cl)cccc2Cl)n(C(C)(C)C)n1	none
O=c1/c(=C/c2cccc3ccccc23)sc2ncnn12	LAP4 TOR yeast 155 | s288c autofluor inactive | Yeast autofl DR inactive | TORC1 bypass inactive
COc1ccc(C(=O)/C=C2/C(=O)Nc3ccccc32)cc1	LAP4 TOR yeast 167 | s288c autofluor inactive
CCOC(=O)c1c(N)nc(NC)nc1Nc1cccc(F)c1	none (no result: RPL19A TOR yeast, CIT2-GFP yeast, AGP1 TOR yeast, LAP4 TOR yeast, MEP2 TOR yeast) | TORC1 bypass inactive

Compound activity: PubChem BioAssay, NMMLSC
